# Pf Dd2 growth – inhibitors of Plasmodium falciparum Dd2 growth | AID 1347417 | Potency, µM (series often up to 28.9 µM), actives largely listed as inhibitors | 120,000 compounds, 4.3% hits | P. falciparum Dd2 growth, SYBR Green, 72 h; active = well fitted inhibition curve with a large enough effect; note: nearly all actives have a fitted effect of over 65% in size
#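 Infected erythrocytes (Dd2, 0.3% parasitemia, 2.5% hematocrit final) are added to compound in RPMI-1640/Albumax II medium, grown 72 h at 37C in low oxygen, then lysed with saponin/Triton-X containing SYBR Green and read by fluorescence.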
# Hits are given with their value; . = inactive; [ ] = remark or other dose. This excerpt belongs to a sample that is enriched for hits.
SMILES,Pf Dd2 growth
CC(C)NC(=O)[C@H]1CN2CCC1C[C@@H]2Cn1cc(C2(O)CCCCC2)nn1 (some centres not stated),.
CN(C)c1ccc(CNC(=O)Cc2ccc(NC(=O)N3CCCCc4ccccc43)cc2)cc1,.
O=C(Cn1nc2n(c1=O)CCCC2)NC1CCCC1,.
CCC(=O)N1CCc2cc(Br)cc(S(=O)(=O)NCCc3ccccc3Cl)c21,.
COc1ccc(CCNC(=O)Cc2ccc(N(Cc3ccccc3)C(=O)c3ccco3)cc2)cc1,.
Cc1c(CN2CCCC(CNC(=O)c3cccc4ccccc34)C2)[nH]c2ccccc12 (configuration not stated),11.2µM
Cc1ccc(C)c(C(=O)N2CC(C(=O)NCCc3ccncc3)C3(CCOCC3)C2)c1 (configuration not stated),.
COCCOCc1nc(C2CCCCN2C(=O)NCc2ccc(F)cc2)no1 (configuration not stated),.
O=C1NCCN(Cc2cccnc2)C1CC(=O)N(Cc1ccccc1)CC1CCC1 (configuration not stated),.
CCNC(=O)N1CCCCCCNC(=O)[C@@H]2C[C@@H](c3nc(Cc4ccccc4)no3)C[C@@H]21,.
CCOC(=O)C1(Cc2ccccc2)CCCN(S(=O)(=O)c2cccs2)C1 (configuration not stated),.
CCOC(=O)Cn1c(-c2cccs2)cc2cc(Cl)ccc21,.
O=C(CCN1N=C(c2ccccc2)CCC1=O)NCCc1ccc(Cl)cc1,.
Cc1cccc(C(=O)Nc2sc3c(c2C(=O)Nc2ccccc2)CCC3)c1,.
O=C1Nc2ccc(-c3cccc(C(F)(F)F)c3)cc2C(=O)N2CCN(C(=O)C3CCCC3)C[C@@H]12,.
COc1cc(F)ccc1-c1cc2c(ccn2Cc2ccncc2)c(N2CCOCC2)n1,.
O=S(=O)(c1ccccc1)c1nc(-c2cccs2)oc1N1CCCCC1,.
COc1ccccc1C(=O)Nc1c(C(=O)N2CCN(c3ccc(F)cc3)CC2)oc2ccccc12,.
Cc1ccc(C#N)c(=O)n1CC(=O)Nc1ccccc1C(F)(F)F,.
COC(=O)c1ccc(Cn2nnc3c(=O)[nH]c(C4CCCN(S(=O)(=O)c5ccccc5Cl)C4)nc32)cc1 (configuration not stated),7.9µM
OC[C@@H]1CNC[C@H]1C1CCN(Cc2ccncc2F)CC1,.
COCCN(CC1CCN(Cc2ccccc2F)CC1)C(=O)C1CCCCO1 (configuration not stated),.
O=C(NCCc1ccccc1)N(C1CCOCC1)C1CCN(Cc2cccnc2)CC1,.
CN1CCC(Oc2ncccc2C(=O)N2CCOCC2)CC1,.
COc1cc(C(=O)Nc2nonc2-c2ccc(C)c(C)c2)cc(OC)c1OC,.
SMILES,Pf Dd2 growth
Cc1nc2n(c1C(=O)NCC1CC1)CCC(Nc1ccc(F)cc1)C2 (configuration not stated),.
Cc1ccc(C)c(NC(=O)CN(CCc2ccccc2)S(=O)(=O)c2ccccc2)c1,.
CC1(C(=O)NCC2CC2)CCc2cnc(NCc3ccccc3)nc21 (configuration not stated),.
COc1ccc(CCNC(=O)c2ccc3c(c2)N(Cc2cccc(Cl)c2)C(=O)CS3)cc1OC,.
CC(CNC(=O)c1cc(-c2ccccc2)n[nH]1)c1ccccc1 (configuration not stated),.[5.79 µM]
CCCc1noc(-c2ccn3c(CNC(=O)Cc4ccccc4OC)nnc3c2)n1,.
Cc1cccc(CSc2ncccc2C(=O)O)c1,.
Cc1ccc(C(=O)c2oc3ccccc3c2NC(=O)COc2ccc(Cl)c(C)c2)cc1,.
COc1ccc(CN2CCC3(CC2)OC(=O)N(Cc2ccccc2C#N)C3(C)c2ccccc2)cc1O (configuration not stated),.
CCCOc1ccc(Nc2cc(C)nc(C)n2)cc1,.
COc1ccc(NC(=O)N2CCc3c(C(=O)NCCN4CCCCCC4)cccc32)cc1,2.8µM
COc1ccc(NC(=O)CCC2CCCN(C(=O)C3=C(C)OCCO3)C2)cc1Cl (configuration not stated),3.16µM
CN(C)C[C@@H]1CN(Cc2ccccn2)C[C@H]1NC(=O)c1cc(C2CC2)[nH]n1,.
O=C(O)CCn1ncc2cc(OCC3CCN(C(=O)C4CCCC4)CC3)ccc21,.
O=C1NC2(CCN(Cc3ccccn3)C2)OCc2ccccc21 (configuration not stated),.
CN1C[C@H](NCc2cccnc2)CCC[C@@H](C(=O)NCc2cc(F)cc(F)c2)CC1=O,.
c1ccc(CNC[C@H]2Cn3c(-c4ccc5c(c4)OCCO5)cnc3CO2)cc1,11µM
COc1cccc(N2C(=O)NC(=NC3CCCCC3)C23CCN(CC2CCCCC2)C3)c1 (configuration not stated),.
COc1ccc(Nc2nc3ccc(Cl)cc3nc2-n2nc(C)cc2C)cc1,.
COc1ccccc1CN1CCC2(CC1)OC(=O)N(Cc1ccc(NC(C)=O)cc1)C2(C)c1ccccc1 (configuration not stated),12.6µM
O=C(c1cc(-c2cccc(C(F)(F)F)c2)c2nncn2n1)N1CCOCC1,.
CCC(O)c1cc2c(cc1NC(=O)c1cccc(Br)c1)OCCO2 (configuration not stated),11µM
Cc1cccc(NC(=O)CSc2nc3c(oc4ccccc43)c(=O)n2Cc2ccco2)c1,.
Nc1c(C(=O)Nc2cccc(Br)c2)sc2nc3c(cc12)N1CCC3CC1,.
O=C(CSCc1ccccc1Cl)N1CCN(c2ccc(Cl)cc2)CC1,.
SMILES,Pf Dd2 growth
CCOc1ccc(N2CC(c3nc(-c4cc(OC)c(OC)c(OC)c4)no3)CC2=O)cc1 (configuration not stated),.
O=C(COc1ccccc1)NCCC1CCN(C(=O)Nc2ccccc2)CC1,11µM
COc1ccc(CNC(=O)c2cc(-c3ccc(Br)s3)nc3ccccc23)c(OC)c1,.[5.79 µM]
COCC1CN(C)CC12CCN(Cc1ccc(F)cc1F)CC2 (configuration not stated),.
CN1CC(=O)N(c2cccnc2)Cc2c1ncnc2N1CCC(c2ccccc2)CC1,.
Cc1ccc(CNC(=O)CCCn2c(=O)c3ccccc3n(Cc3ccccc3C)c2=O)cc1,.
CCOC(=O)N1CCc2c(sc3c2c(=O)n(Cc2ccccc2)c(=O)n3CC(=O)Nc2cccc(CC)c2)C1,7.1µM
COC[C@H]1CCCN1Cc1cn(-c2ccccc2)nc1-c1ccc(OC)cc1F,10µM
COc1cccc(CCC(=O)N2CCC3(CC2)N=C(c2ccccc2)NO3)c1,11µM
COCC1CN(C2CCC2)CC12CCN(C(=O)CC(C)C)CC2 (configuration not stated),.
COc1cccc(C(=O)c2cn(CC(=O)Nc3cccc(C(F)(F)F)c3)c3nc(C)ccc3c2=O)c1,.
O=C(O)CCc1nc(C2CCOCC2)nn1CC1CCCCC1,.
COc1cc(CN(C(=O)c2cccc(Cl)c2)c2ccccn2)cc(OC)c1OC,.
Cc1cccc(CSc2nc3cc(C(=O)NC4CCCC4)ccc3c(=O)n2Cc2ccccc2)c1,.
Cn1ccnc1C(=O)N1CCCCCNC(=O)[C@H]2C[C@H](C(=O)N3CCc4ccccc4C3)C[C@H]21,.
COc1cccc(NC(=O)c2cc3c(-c4ccc(Cl)cc4)nn(C)c3s2)c1,3.16µM
O=C(c1ccoc1)N1CCCC(c2noc(COc3ccccc3F)n2)C1 (configuration not stated),.
O=C(NC1CC1)c1ccc2nnc(-c3ccc(C(F)(F)F)cc3)n2c1,.
COc1ccc(CNC(=O)c2ccc3c(c2)N(Cc2cccc(Cl)c2)C(=O)c2ccccc2S3)c(OC)c1,11µM
COc1ccccc1CNC[C@H]1Cn2c(-c3cccc(Cl)c3)cnc2CO1,13µM
Cc1cccc(CNC(=O)CCc2conc2-c2ccccc2)c1,.
CS(=O)(=O)c1ccc(O[C@H]2COCCN(Cc3cccnc3)C2)cc1,.
CCCc1noc(Cn2nc(-c3ccccc3)c3ccccc3c2=O)n1,.
CCCN[C@H]1C[C@@H](Cc2cc(COc3ccccc3)on2)C1(C)C,.
COc1ccccc1CC(=O)N1CCCc2ncc(C(=O)Nc3cccc(C(F)(F)F)c3)cc21,4.47µM
CN1C(=O)C2(c3ccccc31)N(c1ccc(F)c(Cl)c1)C(=O)CS2(=O)=O (configuration not stated),.

# Screens (PubChem)
